Laboratory results reported in PubChem BioAssay AID1159580 (chemical genetic matrix, 2015).
Screen size: about 5,500 compounds; about 2,000 (36%) were called active. Another 18% or so got no clear call; they are omitted. Cut-off read from the data, not from the text of the source: active = normalized growth mostly below about 0.91 (no sharp cut-off); inconclusive = no clear call, values can overlap the other calls; inactive = mostly above about 0.92. Some of the results follow.

Test: chemical genetic growth profiling, strain panel (AID 1159580);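 note: tested at 20 µM; growth read once vehicle control cultures reached saturation at 30 °C; 1 = growth at the plate median or of vehicle wells; lower values mean less growth of the strain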
Conditions: growth OD

Measured: normalized growth

C[C@@H](CO)NC(=O)C1C=C2c3cccc4[nH]cc(c34)C[C@H]2N(C)C1 (some centres not stated)
inactive: S. cerevisiae deletion strains, locus YJR075W, strain HOC1, stronger effect = lower value 1.03 | S. cerevisiae deletion strains, locus YKL009W, strain mrt4, stronger effect = lower value 0.976 | S. cerevisiae deletion strains, locus YKL068W, stronger effect = lower value 0.993 | S. cerevisiae deletion strains, locus YKL085W, strain MDH1 (second series), stronger effect = lower value 0.982 | S. cerevisiae deletion strains, locus YKL085W, strain MDH1, stronger effect = lower value 0.982 | S. cerevisiae deletion strains, locus YKL160W, strain elf1, stronger effect = lower value 1.04 | S. cerevisiae deletion strains, locus YKL190W, strain CNB1, stronger effect = lower value 1.01 | S. cerevisiae deletion strains, locus YKR001C, strain vps1, stronger effect = lower value 0.997 | S. cerevisiae deletion strains, locus YKR026C, strain gcn3, stronger effect = lower value 1.01 | S. cerevisiae deletion strains, locus YKR091W, strain srl3, stronger effect = lower value 1.01 | S. cerevisiae deletion strains, locus YLL001W, strain dnm1, stronger effect = lower value 1.04 | S. cerevisiae deletion strains, locus YLL026W, stronger effect = lower value 1.03 | S. cerevisiae deletion strains, locus YLL041C, strain sdh2, stronger effect = lower value 1.01 | S. cerevisiae deletion strains, locus YLR027C, strain aat2, stronger effect = lower value 1.03 | S. cerevisiae deletion strains, locus YLR039C, strain RIC1, stronger effect = lower value 1.02 | S. cerevisiae deletion strains, locus YLR058C, strain SHM2, stronger effect = lower value 1 | S. cerevisiae deletion strains, locus YLR102C, strain apc9, stronger effect = lower value 0.993 | S. cerevisiae deletion strains, locus YLR113W, strain HOG1, stronger effect = lower value 1.07 | S. cerevisiae deletion strains, locus YLR221C, strain rsa3, stronger effect = lower value 0.97 | S. cerevisiae deletion strains, locus YLR258W, strain gsy2, stronger effect = lower value 1.01 | S. cerevisiae deletion strains, locus YLR262C, strain YPT6 (second series), stronger effect = lower value 1.04 | S. cerevisiae deletion strains, locus YLR262C, strain YPT6, stronger effect = lower value 1.05 | S. cerevisiae deletion strains, locus YLR268W, strain sec22, stronger effect = lower value 1.02 | S. cerevisiae deletion strains, locus YLR320W, strain mms22, stronger effect = lower value 1 | S. cerevisiae deletion strains, locus YLR330W, strain CHS5, stronger effect = lower value 0.994 | S. cerevisiae deletion strains, locus YLR342W, strain FKS1 (second series), stronger effect = lower value 0.973 | S. cerevisiae deletion strains, locus YLR342W, strain FKS1, stronger effect = lower value 1.03 | S. cerevisiae deletion strains, locus YLR357W, strain rsc2, stronger effect = lower value 1 | S. cerevisiae deletion strains, locus YLR370C, strain arc18, stronger effect = lower value 1.02 | S. cerevisiae deletion strains, locus YLR371W, strain rom2, stronger effect = lower value 0.993 | S. cerevisiae deletion strains, locus YLR384C, strain iki3, stronger effect = lower value 0.998 | S. cerevisiae deletion strains, locus YLR418C, strain cdc73, stronger effect = lower value 1.02 | S. cerevisiae deletion strains, locus YML016C, strain PPZ1, stronger effect = lower value 0.991 | S. cerevisiae deletion strains, locus YML032C, strain rad52, stronger effect = lower value 0.981 | S. cerevisiae deletion strains, locus YML120C, strain ndi1, stronger effect = lower value 1.04 | S. cerevisiae deletion strains, locus YML124C, strain tub3, stronger effect = lower value 0.992 | S. cerevisiae deletion strains, locus YMR058W, strain fet3, stronger effect = lower value 1.03 | S. cerevisiae deletion strains, locus YMR078C, strain ctf18, stronger effect = lower value 0.985 | S. cerevisiae deletion strains, locus YMR125W, strain sto1, stronger effect = lower value 1.01 | S. cerevisiae deletion strains, locus YMR129W, stronger effect = lower value 1.01 | S. cerevisiae deletion strains, locus YMR205C, strain PFK2, stronger effect = lower value 1.04 | S. cerevisiae deletion strains, locus YMR223W, strain ubp8, stronger effect = lower value 0.988 | S. cerevisiae deletion strains, locus YMR231W, strain pep5, stronger effect = lower value 1 | S. cerevisiae deletion strains, locus YMR263W, strain SAP30, stronger effect = lower value 1.04 | S. cerevisiae deletion strains, locus YMR307W, strain GAS1, stronger effect = lower value 0.96 | S. cerevisiae deletion strains, locus YNL067W, strain RPL9B, stronger effect = lower value 1.05 | S. cerevisiae deletion strains, locus YNL071W, strain lat1, stronger effect = lower value 1 | S. cerevisiae deletion strains, locus YNL128W, strain TEP1, stronger effect = lower value 1.03 | S. cerevisiae deletion strains, locus YNL153C, strain GIM3, stronger effect = lower value 1.01 | S. cerevisiae deletion strains, locus YNL183C, strain NPR1, stronger effect = lower value 0.994 | S. cerevisiae deletion strains, locus YNL209W, strain ssb2, stronger effect = lower value 1 | S. cerevisiae deletion strains, locus YNL233W, strain BNI4, stronger effect = lower value 1.01 | S. cerevisiae deletion strains, locus YNL248C, strain rpa49, stronger effect = lower value 0.991 | S. cerevisiae deletion strains, locus YNL250W, strain rad50, stronger effect = lower value 1.01 | S. cerevisiae deletion strains, locus YNL271C, strain bni1, stronger effect = lower value 1 | S. cerevisiae deletion strains, locus YNL298W, strain CLA4, stronger effect = lower value 0.992 | S. cerevisiae deletion strains, locus YNL307C, strain MCK1, stronger effect = lower value 0.985 | S. cerevisiae deletion strains, locus YNL322C, strain KRE1 (second series), stronger effect = lower value 1.02 | S. cerevisiae deletion strains, locus YNL322C, strain KRE1, stronger effect = lower value 1.01 | S. cerevisiae deletion strains, locus YNR049C, strain mso1, stronger effect = lower value 1.01 | S. cerevisiae deletion strains, locus YNR052C, strain pop2, stronger effect = lower value 0.984 | S. cerevisiae deletion strains, locus YOL006C, strain TOP1, stronger effect = lower value 1.09 | S. cerevisiae deletion strains, locus YOL012C, strain htz1 0.782 | S. cerevisiae deletion strains, locus YOL147C, strain pex11, stronger effect = lower value 0.996 | S. cerevisiae deletion strains, locus YOR001W, strain rrp6, stronger effect = lower value 1.02 | S. cerevisiae deletion strains, locus YOR061W, strain CKA2, stronger effect = lower value 1 | S. cerevisiae deletion strains, locus YOR069W, strain VPS5, stronger effect = lower value 0.992 | S. cerevisiae deletion strains, locus YOR070C, strain gyp1, stronger effect = lower value 1 | S. cerevisiae deletion strains, locus YOR080W, strain dia2, stronger effect = lower value 1.02 | S. cerevisiae deletion strains, locus YOR083W, strain WHI5, stronger effect = lower value 1.02 | S. cerevisiae deletion strains, locus YOR106W, strain vam3, stronger effect = lower value 1.05 | S. cerevisiae deletion strains, locus YOR136W, strain idh2, stronger effect = lower value 0.988 | S. cerevisiae deletion strains, locus YOR144C, strain elg1, stronger effect = lower value 0.989 | S. cerevisiae deletion strains, locus YOR184W, strain ser1, stronger effect = lower value 1 | S. cerevisiae deletion strains, locus YOR231W, strain MKK1, stronger effect = lower value 1.04 | S. cerevisiae deletion strains, locus YOR265W, strain rbl2, stronger effect = lower value 1.01 | S. cerevisiae deletion strains, locus YOR270C, strain vph1, stronger effect = lower value 1 | S. cerevisiae deletion strains, locus YOR290C, strain snf2, stronger effect = lower value 0.969 | S. cerevisiae deletion strains, locus YOR316C, strain cot1, stronger effect = lower value 0.988 | S. cerevisiae deletion strains, locus YPL051W, strain arl3, stronger effect = lower value 1.01 | S. cerevisiae deletion strains, locus YPL055C, strain LGE1, stronger effect = lower value 1.07 | S. cerevisiae deletion strains, locus YPL078C, strain atp4, stronger effect = lower value 1.06 | S. cerevisiae deletion strains, locus YPL106C, strain sse1, stronger effect = lower value 1.04 | S. cerevisiae deletion strains, locus YPL240C, strain hsp82, stronger effect = lower value 1.01 | S. cerevisiae deletion strains, locus YPL241C, strain CIN2, stronger effect = lower value 1 | S. cerevisiae deletion strains, locus YPL256C, strain CLN2, stronger effect = lower value 1.04 | S. cerevisiae deletion strains, locus YPR119W, strain clb2, stronger effect = lower value 1 | S. cerevisiae deletion strains, locus YPR141C, strain kar3, stronger effect = lower value 0.993 | S. cerevisiae deletion strains, locus YPR163C, strain tif3, stronger effect = lower value 0.994 | S. cerevisiae deletion strains, locus YPR167C, strain met16, stronger effect = lower value 0.995 | S. cerevisiae deletion strains, strain wtn01, stronger effect = lower value 0.999 | S. cerevisiae strains, strain wild type, stronger effect = lower value 1.03
